From PubChem BioAssay (NCI)
This is part of a sample that, as a whole, favours compounds with a hit. Of some 79,000 tested, about 15% had one in any assay. Cut-off read from the data, not from the text of the source: active = growth inhibition above about 70%; inactive = the rest.

Assays:
[1] = NCI Yeast Anticancer Drug Screen. Data for the rad50 strain (AID 155);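 note: 0% = growth of vehicle-only cultures of the same strain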; conditions: S. cerevisiae rad50 strain growth inhibition; at 50.0 µM; hits give high values
Summary of the method: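 Yeast carrying a defined DNA repair defect were exposed to test compounds, and growth was compared with vehicle-treated controls to give percent inhibition.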

[2] = NCI Yeast Anticancer Drug Screen. Data for the mec2-1 strain (AID 157); conditions: S. cerevisiae mec2-1 strain, at 50.0 µM, hits give high values
Summary of the method: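 Test agents were screened against the mec2-1 yeast strain, with defined DNA repair or cell cycle alteration. Growth was scored as inhibition against vehicle-only controls.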

[3] = NCI Yeast Anticancer Drug Screen. Data for the sgs1 mgt1 strain (AID 161);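 note: 0% = growth of cultures given vehicle only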; conditions: S. cerevisiae sgs1 mgt1 strain, at 50.0 µM, hits give high values
Summary of the method: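 Genetically altered yeast, compound exposure, growth inhibition relative to vehicle.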

[4] = NCI Yeast Anticancer Drug Screen. Data for the cln2 rad14 strain (AID 165);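 note: 0% = growth equal to vehicle treated cultures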; conditions: S. cerevisiae cln2 rad14 strain, at 50.0 µM, hits give high values
Summary of the method: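 Growth of compound-exposed yeast (cln2 rad14 genotype) measured and expressed as inhibition relative to vehicle.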

[5] = NCI Yeast Anticancer Drug Screen. Data for the bub3 strain (AID 167); conditions: S. cerevisiae bub3 mutant strain, at 50.0 µM, hits give high values
Summary of the method: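 Compounds were applied to a genetically altered yeast strain carrying a cell-cycle control defect. Growth inhibition was scored against vehicle-treated controls.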

[6] = NCI Yeast Anticancer Drug Screen. Data for the mlh1 rad18 strain (AID 175); conditions: S. cerevisiae mlh1 rad18 strain growth inhibition; at 50.0 µM; hits give high values
Summary of the method: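 In this whole-cell yeast screen, a strain with altered DNA damage repair is challenged with compound, and its growth is measured against matched vehicle-treated controls.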

Measured: growth inhibition

Oc1ccccc1/C=N/c1nc(-c2ccccc2)cs1.[Co].[O-]c1ccccc1/C=N/c1nc(-c2ccccc2)cs1
inactive: [1] 19.2% | [2] 5.9% | [3] 9.8% | [4] 22.4% | [5] 5.35% | [6] 21.2%

Cc1nc2c(=O)n(C)c(=O)n(C)c2nc1CCC(=O)O
inactive: [1] -16.1% | [2] -3.9% | [3] -1.4% | [4] -52.5% | [5] 5.2% | [6] -5.6%

C1=C(c2ccccc2)c2ccccc2CC1
inactive: [1] -10.3% | [2] -7.25% | [3] -0.35% | [4] -3.45% | [5] 2.2% | [6] 3%
